SMILES strings stand for the structures.

In the assay the target is Estrogen receptor (Homo sapiens) (UniProt P03372). Kind of assay: ERalpha ligand binders by competition, primary screen, cell-based, Cos7 ERalpha-GFP, flow cytometry (AID 1211).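 Note: 0% = DMSO vehicle wells and 100% = no E2-Alexa633 signal left.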 The note with it: fluorescent ligand competition, binding inhibition, at 0.1 µM, stronger effect = higher value. On the technique in general: In flow cytometry, cells or beads pass a laser one at a time.
Chain of Estrogen receptor (Homo sapiens) (P03372 whole entry, looked up): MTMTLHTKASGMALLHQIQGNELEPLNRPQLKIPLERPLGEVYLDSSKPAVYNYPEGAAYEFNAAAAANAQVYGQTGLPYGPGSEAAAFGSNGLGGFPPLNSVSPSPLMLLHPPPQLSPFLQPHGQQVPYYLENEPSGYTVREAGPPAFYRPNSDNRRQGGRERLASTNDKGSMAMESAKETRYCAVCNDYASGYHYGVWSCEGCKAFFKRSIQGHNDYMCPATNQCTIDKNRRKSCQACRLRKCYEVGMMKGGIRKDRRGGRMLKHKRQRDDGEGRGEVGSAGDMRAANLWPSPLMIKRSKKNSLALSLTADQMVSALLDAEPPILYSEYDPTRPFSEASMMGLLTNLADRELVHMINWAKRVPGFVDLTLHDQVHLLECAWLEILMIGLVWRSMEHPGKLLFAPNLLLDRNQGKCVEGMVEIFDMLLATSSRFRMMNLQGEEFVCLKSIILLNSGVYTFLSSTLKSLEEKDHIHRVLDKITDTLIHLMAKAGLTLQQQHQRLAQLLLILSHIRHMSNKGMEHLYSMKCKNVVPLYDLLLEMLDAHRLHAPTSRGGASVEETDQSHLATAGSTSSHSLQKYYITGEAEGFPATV
In turn, `O=C1C(c2ccnc3ccccc23)=C(O)c2ccccc21` registered an inhibition of ligand binding of 28%.
In the case of `Cc1ccc(-c2n[nH]c(=S)n2/N=C/C=C/c2ccccc2[N+](=O)[O-])cc1` it was 14%.
The value for `O=C(CSc1nnc(Nc2ccccc2F)s1)NCc1ccco1` was 3%; that for `Cc1ccc(-c2n[nH]c(=S)n2/N=C/C=C\c2ccccc2[N+](=O)[O-])cc1` was 57%; that for `Cc1oc2cc(O)ccc2c(=O)c1Oc1ccccc1` was 93%.
For `C=CCn1c(=O)c(C#N)cc2c(=O)n3ccccc3nc21`, the inhibition of ligand binding was determined as 42%.
`CSC1=N/C(=C\c2ccc(Br)o2)C(=O)S1` displayed an inhibition of ligand binding of 13%.
In the case of `O=C(Oc1ccc2c(c1)OCO2)c1cc2c(s1)CCC2` it was 27%; in that of `CCOC(=O)c1c(/N=C/c2ccc(O)cc2O)sc2c1CCC2`, 42%; in that of `CN(C)CC(=O)N1c2ccccc2CCc2ccc(NC(=O)c3ccc(N)cc3)cc21`, 41%.
The value for `Cc1nnc(Oc2ccccc2F)c2ccccc12` was 57%; that for `COc1cc(/C=C2\OC(=O)c3c(OC)cccc32)ccc1O` was 28%.
In the case of `COc1ccc(C2C=C(c3ccc(Cl)cc3)Nc3nc(NC(C)=O)nn32)cc1` (centres undefined) it was 22%; in that of `O=C(COC(=O)c1ccccc1Oc1ccccc1)NCc1ccco1`, 53%.
In turn, `O=C(N/N=C/c1cccc(Oc2ccc([N+](=O)[O-])cc2[N+](=O)[O-])c1)c1cncc(Br)c1` had an inhibition of ligand binding of 63%.
In turn, `COc1ccc(Cn2c(=O)[nH]c3cc(C(=O)NCc4ccc5c(c4)OCO5)ccc3c2=O)cc1` came in with an inhibition of ligand binding of 53%.
In the case of `Cc1snc2sc(C(=O)c3ccc(Br)cc3)c(N)c12` it was 29%; in that of `C[C@]12CC[C@@H]3c4ccc(O[C@@H]5O[C@H](C(=O)O)[C@@H](O)[C@H](O)[C@H]5O)cc4CC[C@H]3[C@@H]1C[C@@H](O)[C@@H]2O`, 40%; in that of `N=c1c(C(=O)NCc2ccc(F)cc2)cc2c(=O)n3ccccc3nc2n1Cc1cccnc1`, 26%.
The value for `Cc1c(C(=O)OCc2ccccc2)[nH]c2c1C(=O)CC(c1ccco1)C2` (centres undefined) was 24%; that for `CCC1=NN2C(=N)/C(=C\c3ccc(SCc4ccco4)o3)C(=O)N=C2S1` was 10%.
The value for `Cc1cccn2c(=O)c3cc(C(=O)O)n(C)c3nc12` was 17%.
`O=C(Nc1ccc2nn(-c3ccccc3)nc2c1)c1ccc2c(c1)OCO2` yielded an inhibition of ligand binding of 44%.
`O=C(Nc1cccc(-c2cnc3ccccc3n2)c1)c1cccc(NC(=O)c2ccco2)c1` displayed an inhibition of ligand binding of 23%.
The value for `Oc1ccccc1C1=Nc2ccccc2N=C(c2cccs2)C1` was 54%.
Take `O=C(c1cc2c(s1)CCC2)N1CCN(c2ccccc2)CC1`: the inhibition of ligand binding stood at 70%.
In the case of `COCCNC(=O)c1c(N)n(/N=C/c2cccs2)c2nc3ccccc3nc12` it was 6%.
Regarding `COc1cccc([C@@H]2Oc3ccc(OC)cc3C(=O)[C@H]2O)c1`, the inhibition of ligand binding was found to be 43%.
The value for `Cc1ccc(Oc2cc(N3CCOCC3)nc(-c3ccccc3)n2)cc1` was 66%.
The value for `NC(=O)c1oc2ccccc2c1NC(=O)c1nc2ccccc2s1` was 4%.
The value for `O=C(O)C1CSC(c2coc3ccccc3c2=O)N1` (centres undefined) was 47%; that for `COc1ccc(NC(=O)CSc2nc3ccccc3c3nc4ccccc4n23)cc1` was 31%; that for `COc1ccc(C(Nc2ccccn2)c2oc(CO)cc(=O)c2O)cc1` (centres undefined) was 22%.
For `COc1ccc(/C=N/NC(=O)c2nc(-c3ccccc3)cc(-c3ccccc3)n2)cc1O`, the inhibition of ligand binding is 97%.
The value for `O=C(NNC(=O)c1ccc(SCC2CCCO2)c([N+](=O)[O-])c1)c1ccc(Cl)c([N+](=O)[O-])c1` (centres undefined) was 45%.
In the case of `Nc1ccc2nc(-c3cccs3)[nH]c2c1` it was 49%; in that of `COc1ccc(-n2c(SCC(=O)Nc3nccs3)nc3sc4c(c3c2=O)CCN(C)C4)cc1`, 24%.
The value for `Nc1ccc(-c2cc(-c3cccc(N)c3)nc(-c3ccccc3)n2)cc1` was 2%; that for `CCOC(=O)C1=c2/c(=C/c3ccccc3OC)c(N)c(C#N)n2C(=O)C(c2ccccc2OC)S1` (centres undefined) was 21%.
